# PubChem BioAssay
# A number with no mark means an inactive call. The rule behind the calls is not given here. Where a SMILES comes first, the peptide text is derived from it. The star is where a group is joined. Boc = CC(C)(C)OC(=O)*; OBn = c1ccc(CO*)cc1
# Biological target: Botulinum neurotoxin type A (Clostridium botulinum) (UniProt P0DPI0)
# Assay: BoNT/A light chain protease inhibitors, biochemical, multiplex microsphere flow cytometry, validation set (AID 588460)
# Conditions: at 10 µM, stronger effect = higher value
# Chain of Botulinum neurotoxin type A (Clostridium botulinum) (P0DPI0 whole entry, looked up): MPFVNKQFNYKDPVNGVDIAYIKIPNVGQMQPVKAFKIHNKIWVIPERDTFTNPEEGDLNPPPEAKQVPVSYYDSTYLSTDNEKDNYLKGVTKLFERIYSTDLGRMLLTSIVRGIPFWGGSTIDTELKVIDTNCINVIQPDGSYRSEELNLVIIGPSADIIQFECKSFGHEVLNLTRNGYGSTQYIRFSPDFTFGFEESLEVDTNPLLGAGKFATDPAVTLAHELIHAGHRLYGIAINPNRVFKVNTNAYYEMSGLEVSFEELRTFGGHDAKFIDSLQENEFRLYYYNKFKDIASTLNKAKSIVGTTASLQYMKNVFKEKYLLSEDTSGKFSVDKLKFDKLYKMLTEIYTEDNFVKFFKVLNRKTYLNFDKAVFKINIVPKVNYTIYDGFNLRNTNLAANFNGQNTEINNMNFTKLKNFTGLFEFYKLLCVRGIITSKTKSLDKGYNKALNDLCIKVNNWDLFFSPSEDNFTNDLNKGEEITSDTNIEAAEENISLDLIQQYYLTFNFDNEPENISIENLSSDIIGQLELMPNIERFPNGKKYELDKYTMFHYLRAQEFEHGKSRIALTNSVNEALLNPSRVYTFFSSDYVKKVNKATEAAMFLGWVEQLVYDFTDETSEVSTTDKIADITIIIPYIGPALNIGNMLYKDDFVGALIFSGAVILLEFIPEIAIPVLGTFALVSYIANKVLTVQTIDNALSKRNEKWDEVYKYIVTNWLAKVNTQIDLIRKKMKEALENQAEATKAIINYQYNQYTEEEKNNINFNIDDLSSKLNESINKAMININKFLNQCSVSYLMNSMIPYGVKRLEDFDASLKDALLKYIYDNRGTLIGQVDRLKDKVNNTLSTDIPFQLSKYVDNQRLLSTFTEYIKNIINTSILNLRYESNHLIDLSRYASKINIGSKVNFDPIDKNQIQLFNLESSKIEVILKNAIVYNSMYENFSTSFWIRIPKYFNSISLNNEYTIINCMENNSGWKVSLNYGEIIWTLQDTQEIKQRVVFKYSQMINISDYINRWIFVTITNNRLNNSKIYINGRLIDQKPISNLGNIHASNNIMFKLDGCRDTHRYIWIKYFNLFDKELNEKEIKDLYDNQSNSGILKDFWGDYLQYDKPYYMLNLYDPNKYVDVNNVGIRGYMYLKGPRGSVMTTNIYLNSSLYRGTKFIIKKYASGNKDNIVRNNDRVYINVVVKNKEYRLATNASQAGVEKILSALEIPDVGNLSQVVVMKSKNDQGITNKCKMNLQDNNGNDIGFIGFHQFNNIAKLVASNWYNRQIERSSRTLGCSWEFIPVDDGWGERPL
row,Compound,inhibition
1,COc1ccc2oc(C)c(C(N)=O)c2c1,0.5%
2,COc1ccc(-c2nnc(-c3cc4c(ccc5ccccc54)oc3=O)o2)cc1,0.4%
3,CNc1c2c(nn1C)CCCC2,-1.3%
4,O=C(NCCc1ccccc1)C1CCN(C2CCN(Cc3ccco3)CC2)CC1,-0.7%
5,O=C1OC(Nc2ccc3c(c2)OCO3)c2ccccc21 (stereo not drawn),-1.8%
6,CC1(CC(=O)Nc2ccccc2)NC(=S)N(c2ccccc2)N1 (stereo not drawn),0%
7,C[N+](C)(C)CCCC(=O)c1ccc2c(c1)OCO2,-1.8%
8,CCOC(=O)C1=C(N)Oc2c(oc(CO)cc2=O)C1c1ccc(F)c(F)c1 (stereo not drawn),0.3%
9,CN1CCC(OC(c2ccccc2)c2ccccc2)CC1,-0.5%
10,O=C1[C@@H]2CSCN2C(=O)CN1Cc1ccc(F)cc1,0.7%
11,COc1cc2c(cc1O)CCN(C(=O)c1ccco1)C2C (stereo not drawn),1%
12,O=C(CN1C(=O)c2ccccc2S1(=O)=O)Nc1ccccc1,0.2%
13,C[C@]12CC[C@@H]3c4ccc(O)cc4C(=O)C[C@H]3[C@@H]1CC[C@@H]2O,-1.3%
14,CC(C)CC(NC(=O)C(NC(=O)OC(C)(C)C)C(C)C)C(=O)NC(CCC(=O)OCc1ccccc1)C(N)=O (stereo not drawn) (Boc-Val-Leu-Glu(OBn)-NH2; configuration not given here),-1.3%
15,COc1cc(CNc2nnnn2C)ccc1OCc1ccc(F)cc1Cl,-0.5%
16,Cc1ccc(Cl)c(OCCCN(C)Cc2ccccc2)c1,0.1%
17,CN1CCN(CCCN2c3ccccc3Sc3ccc(Cl)cc32)CC1,-3.2%
18,Cc1[nH]c2ccccc2c1C(=O)CN1CCCC1,0.2%
19,COc1cc2c(cc1OC)C(c1cc(OC)c(OC)c(OC)c1)NCC2 (stereo not drawn),-0.2%
20,COc1cc2c(cc1OC)/C(=C/c1ccc(Cl)cc1)C(=O)OC2,0.8%

row,Compound,inhibition
1,CN(C)C(=O)CCCCCCCCC(=O)N(C)C,-0.9%
2,COc1cccc(-n2cc(CNCc3c(C(=O)N(C)C)nc4ccc(Cl)cn34)cn2)c1,-0.7%
3,O=C(NC(=S)Nc1ccc(N2CCN(C(=O)c3ccccc3)CC2)cc1)c1cccs1,-3.2%
4,COc1ccc(C(=O)O)cc1F,-0.6%
5,O=C1C(Cc2ccccc2)NC(=S)N1c1ccccc1 (stereo not drawn),0.9%
6,CC(C)[N+]1(C)[C@@H]2CC[C@H]1CC(OC(=O)C(CO)c1ccccc1)C2 (stereo partly drawn),1%
7,COc1cc2c3c(c1)C(C)CC(C)(C)N3C(=O)C2=O (stereo not drawn),-1.3%
8,COc1cc2c(cc1OC)CN(C(=O)c1ccc(S(=O)(=O)N(C)c3ccccc3)cc1)CC2,0.6%
9,C=CCc1cccc2cc(C(=O)Nc3ccc(CC(=O)O)cc3)c(=O)oc12,-0.1%
10,Clc1cc(-c2ccc(/C=N/n3cnnc3)o2)ccc1Br,-0.3%
11,C#C[C@]1(O)CC[C@H]2[C@@H]3CCc4cc(OC)ccc4[C@H]3CC[C@@]21C,0.4%
12,C=CCn1c(SCC(=O)NC2CCCCC2)nc2ccccc2c1=O,-1.1%
13,Cc1nc2ccccc2n1CC(=O)NC1CCCC1,-0.2%
14,CCOc1cc(C)cc2oc(=O)cc(-c3ccccc3)c12,-0.6%
15,COc1cc(C2C(C(=O)c3ccc(C)o3)=C(O)C(=O)N2Cc2cccnc2)ccc1O (stereo not drawn),-0.4%
16,O=C(N/N=C/c1ccc([N+](=O)[O-])o1)c1ccc(O)cc1,-3.9%
17,COc1ccc(C(C)=O)c2c1OCCO2,-2.8%
18,O=C(N1CCCCC1)C1(c2ccccc2)CCOCC1,1.3%
19,COc1ccc(C2N3CC4(C)CN2CC(C)(C3)C4)cc1OC (stereo not drawn),-1.6%

# Biological target: Lethal factor (Bacillus anthracis) (UniProt P15917)
# Sequence (P15917 whole entry, looked up): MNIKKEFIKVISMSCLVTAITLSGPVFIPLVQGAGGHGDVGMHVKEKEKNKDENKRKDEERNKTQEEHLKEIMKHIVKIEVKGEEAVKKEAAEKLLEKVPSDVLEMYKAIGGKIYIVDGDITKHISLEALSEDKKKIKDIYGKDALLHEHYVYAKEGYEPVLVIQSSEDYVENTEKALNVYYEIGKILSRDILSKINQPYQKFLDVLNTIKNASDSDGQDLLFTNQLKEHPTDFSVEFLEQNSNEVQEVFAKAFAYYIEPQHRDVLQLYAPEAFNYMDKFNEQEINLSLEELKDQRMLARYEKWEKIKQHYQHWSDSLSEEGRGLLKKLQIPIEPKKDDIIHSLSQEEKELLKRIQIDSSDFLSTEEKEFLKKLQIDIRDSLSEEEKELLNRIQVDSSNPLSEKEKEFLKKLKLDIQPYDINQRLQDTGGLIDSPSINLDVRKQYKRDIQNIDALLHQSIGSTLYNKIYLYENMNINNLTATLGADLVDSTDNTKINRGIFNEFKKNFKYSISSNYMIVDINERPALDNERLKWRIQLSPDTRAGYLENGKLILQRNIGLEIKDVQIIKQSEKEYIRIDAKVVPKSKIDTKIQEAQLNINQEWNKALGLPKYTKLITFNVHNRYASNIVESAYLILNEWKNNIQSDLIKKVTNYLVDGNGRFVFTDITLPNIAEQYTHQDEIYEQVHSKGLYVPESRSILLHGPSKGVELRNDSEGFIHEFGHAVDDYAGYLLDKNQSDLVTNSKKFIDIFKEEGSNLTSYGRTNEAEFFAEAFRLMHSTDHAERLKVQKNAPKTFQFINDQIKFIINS
# Assay: Lethal factor protease inhibitors, Bacillus anthracis, multiplex microsphere cleavage assay, validation set (AID 588461)
# Conditions: flow cytometry, at 10 µM, stronger effect = higher value
row,Compound,inhibition
1,COc1ccc2oc(C)c(C(N)=O)c2c1,-0.4%
2,COc1ccc(-c2nnc(-c3cc4c(ccc5ccccc54)oc3=O)o2)cc1,-1.7%
3,CNc1c2c(nn1C)CCCC2,-3.5%
4,O=C(NCCc1ccccc1)C1CCN(C2CCN(Cc3ccco3)CC2)CC1,-9.8%
5,O=C1OC(Nc2ccc3c(c2)OCO3)c2ccccc21 (stereo not drawn),-5.7%
6,CC1(CC(=O)Nc2ccccc2)NC(=S)N(c2ccccc2)N1 (stereo not drawn),5.1%
7,C[N+](C)(C)CCCC(=O)c1ccc2c(c1)OCO2,-6%
8,CCOC(=O)C1=C(N)Oc2c(oc(CO)cc2=O)C1c1ccc(F)c(F)c1 (stereo not drawn),-2.3%
9,CN1CCC(OC(c2ccccc2)c2ccccc2)CC1,-5.1%
10,O=C1[C@@H]2CSCN2C(=O)CN1Cc1ccc(F)cc1,3.4%
11,COc1cc2c(cc1O)CCN(C(=O)c1ccco1)C2C (stereo not drawn),2.3%
12,O=C(CN1C(=O)c2ccccc2S1(=O)=O)Nc1ccccc1,-4.6%
13,C[C@]12CC[C@@H]3c4ccc(O)cc4C(=O)C[C@H]3[C@@H]1CC[C@@H]2O,-6.8%
14,CC(C)CC(NC(=O)C(NC(=O)OC(C)(C)C)C(C)C)C(=O)NC(CCC(=O)OCc1ccccc1)C(N)=O (stereo not drawn) (Boc-Val-Leu-Glu(OBn)-NH2; configuration not given here),-0.4%
15,COc1cc(CNc2nnnn2C)ccc1OCc1ccc(F)cc1Cl,-1.3%
16,Cc1ccc(Cl)c(OCCCN(C)Cc2ccccc2)c1,-7.8%
17,CN1CCN(CCCN2c3ccccc3Sc3ccc(Cl)cc32)CC1,-10.3%
18,Cc1[nH]c2ccccc2c1C(=O)CN1CCCC1,-1.1%
19,COc1cc2c(cc1OC)C(c1cc(OC)c(OC)c(OC)c1)NCC2 (stereo not drawn),6.9%
20,COc1cc2c(cc1OC)/C(=C/c1ccc(Cl)cc1)C(=O)OC2,-1.5%

row,Compound,inhibition
1,CN(C)C(=O)CCCCCCCCC(=O)N(C)C,-5.5%
2,COc1cccc(-n2cc(CNCc3c(C(=O)N(C)C)nc4ccc(Cl)cn34)cn2)c1,7.5%
3,O=C(NC(=S)Nc1ccc(N2CCN(C(=O)c3ccccc3)CC2)cc1)c1cccs1,-10.5%
4,COc1ccc(C(=O)O)cc1F,-1.1%
5,O=C1C(Cc2ccccc2)NC(=S)N1c1ccccc1 (stereo not drawn),-7.8%
6,CC(C)[N+]1(C)[C@@H]2CC[C@H]1CC(OC(=O)C(CO)c1ccccc1)C2 (stereo partly drawn),-3%
7,COc1cc2c3c(c1)C(C)CC(C)(C)N3C(=O)C2=O (stereo not drawn),-5.6%
8,COc1cc2c(cc1OC)CN(C(=O)c1ccc(S(=O)(=O)N(C)c3ccccc3)cc1)CC2,3.4%
9,C=CCc1cccc2cc(C(=O)Nc3ccc(CC(=O)O)cc3)c(=O)oc12,0.8%
10,Clc1cc(-c2ccc(/C=N/n3cnnc3)o2)ccc1Br,0.9%
11,C#C[C@]1(O)CC[C@H]2[C@@H]3CCc4cc(OC)ccc4[C@H]3CC[C@@]21C,-5.2%
12,C=CCn1c(SCC(=O)NC2CCCCC2)nc2ccccc2c1=O,-3.5%
13,Cc1nc2ccccc2n1CC(=O)NC1CCCC1,-4.4%
14,CCOc1cc(C)cc2oc(=O)cc(-c3ccccc3)c12,-4.4%
15,COc1cc(C2C(C(=O)c3ccc(C)o3)=C(O)C(=O)N2Cc2cccnc2)ccc1O (stereo not drawn),-0.1%
16,O=C(N/N=C/c1ccc([N+](=O)[O-])o1)c1ccc(O)cc1,-11.9%
17,COc1ccc(C(C)=O)c2c1OCCO2,0.8%
18,O=C(N1CCCCC1)C1(c2ccccc2)CCOCC1,-2.1%
19,COc1ccc(C2N3CC4(C)CN2CC(C)(C3)C4)cc1OC (stereo not drawn),-4.9%
